HTR5A ag = HTR5A agonists in luminescence cell assay, primary screen, counter-screen for OPRM1-OPRD1 heterodimer agonist project, full-deck HTS. activation, % at 9.3 µM. cell-based. 0.61% of 340,000 active. AID 504692, 2011. 5-hydroxytryptamine receptor 5A (Homo sapiens), P47898; in the data active = activation mostly above about 9.5%, no sharp cut-off; inactive = mostly below about 7.6%;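 also: 0% = cells with vehicle only and 100% = reference agonist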
HTR5A inv ag = HTR5A inverse agonists in luminescence cell assay, primary screen, counter-screen for OPRM1-OPRD1 heterodimer inverse agonist project, full-deck HTS | inhibition, % at 9.3 µM | HTR5A cell line, inverse agonism | 5-hydroxytryptamine receptor 5A (Homo sapiens), P47898 | 0.083% of 340,000 active; in the data active = inhibition mostly above about 23%, no sharp cut-off; inactive = mostly below about 18%;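 also: 0% = cells with DMSO and 100% = no-cell wells with DMSO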
MOR-DOR inv ag = inverse agonists of MOR-DOR heterodimerization, primary screen, cell-based, luminescence; Mu-type opioid receptor (Homo sapiens) + Delta-type opioid receptor (Homo sapiens), …; cell-based MOR-DOR heterodimer luminescence, inverse agonism; inhibition, % at 9.3 µM; 0.21% of 340,000 active; AID 504357, 2011; in the data active = inhibition above about 22%, passing the limit was not always enough;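 also: 0% = cells with DMSO and 100% = wells without cells with DMSO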
Target sequence (P35372 whole entry, looked up): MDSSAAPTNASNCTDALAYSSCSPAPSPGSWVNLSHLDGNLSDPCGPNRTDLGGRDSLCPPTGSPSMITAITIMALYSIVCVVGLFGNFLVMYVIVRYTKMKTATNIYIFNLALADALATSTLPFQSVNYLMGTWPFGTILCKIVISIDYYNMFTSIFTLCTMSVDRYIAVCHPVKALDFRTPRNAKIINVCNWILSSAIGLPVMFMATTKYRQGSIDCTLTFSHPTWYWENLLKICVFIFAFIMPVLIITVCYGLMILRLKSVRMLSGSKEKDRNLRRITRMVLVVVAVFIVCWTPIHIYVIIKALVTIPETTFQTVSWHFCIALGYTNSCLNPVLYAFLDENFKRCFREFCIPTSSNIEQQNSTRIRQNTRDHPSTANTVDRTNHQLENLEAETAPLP
Target sequence (P41143 whole entry, looked up): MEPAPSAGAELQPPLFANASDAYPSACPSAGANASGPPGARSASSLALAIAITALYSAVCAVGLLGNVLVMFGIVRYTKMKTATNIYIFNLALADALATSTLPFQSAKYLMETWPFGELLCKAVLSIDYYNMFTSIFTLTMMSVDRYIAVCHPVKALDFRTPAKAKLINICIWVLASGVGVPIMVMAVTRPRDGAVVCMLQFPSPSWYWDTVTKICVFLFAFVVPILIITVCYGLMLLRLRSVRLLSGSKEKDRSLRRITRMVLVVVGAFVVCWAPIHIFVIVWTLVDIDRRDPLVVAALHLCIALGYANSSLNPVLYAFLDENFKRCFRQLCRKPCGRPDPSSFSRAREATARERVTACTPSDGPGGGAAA
MOR-DOR ag = agonists of OPRM1-OPRD1 heterodimerization, primary screen, cell-based, luminescence; activation, % at 9.3 µM; AID 504326, 2011; 0.3% of 340,000 active; cells; Mu-type opioid receptor (Homo sapiens) + Delta-type opioid receptor (Homo sapiens), …;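 also: 0% = vehicle-treated cells and 100% = reference agonist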
OPRM1-D1 ag cf = agonists of MOR-DOR heterodimerization, confirmation, cell-based, luminescence. shares compounds with MOR-DOR ag. activation, % at 9.3 µM. AID 504904, 2011. 45% of 830 active. cells, luminescence complementation;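 also: 0% = vehicle-treated cells and 100% = reference agonist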
HTR5A ag counter = HTR5A agonists in cells, counter-screen for OPRM1-OPRD1 heterodimer agonist project, cell-based, luminescence | shares compounds with MOR-DOR ag | 8% of 830 active | HTR5A agonist counterscreen | AID 504905, 2011 | activation, % at 9.3 µM; in the data active = activation above about 17%;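 also: 0% = vehicle-treated cells and 100% = reference agonist response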
The depositor's hits bear a star; i = inactive; x = not tested or not shown. Most compounds without a hit are left out; they make up all but 1.1% or so of the library. Rule as the data show it, unless noted: active = activation above about 18%; inactive = the rest.

SMILES | HTR5A ag | HTR5A inv ag | MOR-DOR inv ag | MOR-DOR ag | OPRM1-D1 ag cf | HTR5A ag counter
Cc1ccc(OCCNC(=O)C(C)SCC(=O)Nc2ccc(F)cc2)cc1 (stereo not drawn) | 7 | -19 | -5 | 1 | x | x
Cc1c(CC(=O)NCCCC(=O)O)c(=O)oc2cc3c(cc12)CCC(C)(C)O3 | -1 | 4 | 9 | -2 | x | x
COc1cc(NC(=O)COc2ccccc2Cl)ccc1NC(=O)c1cccs1 | 8 | -18 | -33 | 4 | x | x
CCCCCCC1/C(=N\NC(=O)c2ccccc2)CCC1C(=O)OC (stereo not drawn) | -1 | 5 | 13 | -3 | x | x
COCCN(C(=O)C1CC(=O)N(Cc2ccccc2)C1)c1nc(-c2ccc([N+](=O)[O-])cc2)cs1 (stereo not drawn) | -4 | 15 | i | 127* | 154* | 1
CCc1ccc2oc(-c3ccc(NC(C)=O)cc3)nc2c1 | 1 | -3 | -1 | 0 | x | x
CN(C)C(CNC(=O)Nc1cccc(Cl)c1)c1cccnc1 (stereo not drawn) | 5 | -4 | i | 202* | 4 | -4
COc1ccc(C2CC(c3ccc(Br)cc3)=NN2C(=O)CSC2=NCCS2)cc1 (stereo not drawn) | 0 | 12 | -492 | 102* | 7 | 9
N=c1n(Cc2ccccc2)c2ccccc2n1CC(O)COc1ccccc1 (stereo not drawn) | -2 | 7 | -225 | 43* | 0 | -7
O=C(N/N=C/c1cccnc1)c1ccccc1OCc1ccc(Br)cc1 | -3 | 8 | -126 | 24* | 14 | 5
Oc1ccccc1C1SC(c2ccccc2O)SC(c2ccccc2O)S1 (stereo not drawn) | 2 | -7 | -115 | 22* | 20* | 8
COC(=O)c1cc2c(n1S(=O)(=O)c1ccc(C)cc1)C(=O)C(=O)c1[nH]cc(C(=O)OCc3ccccc3)c1-2 | 5 | -19 | -92 | 21* | 73* | 12
C=CCNc1nc(-c2ccc(O)c(C(N)=O)c2)cs1 | -3 | 7 | 4 | -1 | x | x
CN(C)c1ccc(C(CNC(=O)Cc2cccc3ccccc23)N(C)C)cc1 (stereo not drawn) | -4 | -6 | -209 | 39* | 45* | 1
CC(c1ccccc1)N1CC(C(=O)O)CC1=O (stereo not drawn) | 4 | -11 | 0 | 0 | x | x
COc1cc2c(cc1O)CCN(C(=O)CSc1nncn1C)[C@@H]2C | 5 | -19 | 5 | -1 | x | x
COc1ccc2ncc(S(=O)(=O)c3ccccc3)c(N3CCN(c4ccccc4)CC3)c2c1 | 8 | 33 | -8 | 2 | x | x
CCc1ccc(OCC(=O)Nc2ccc(S(=O)(=O)N3CCCC3)cc2)c(Br)c1 | -3 | -13 | -104 | 19* | 1 | -5
O=C(CCS(=O)(=O)c1ccccc1)NCCS(=O)(=O)c1ccccc1 | -2 | 5 | 14 | -3 | x | x
COCC1CCN(Cc2cn(-c3ccccc3F)nc2-c2cc(C)sc2C)CC1 | -1 | -12 | -216 | 42* | 55* | 5
CCOC(=O)C1(CCOc2ccccc2)CCN(Cc2cccc3c2OCO3)CC1 | -3 | 8 | -93 | 18* | 14 | 6
COc1ccccc1-c1cc(C(=O)N2CCN(S(=O)(=O)c3ccc(C)cc3)CC2)[nH]n1 | -5 | 13 | 3 | -1 | x | x
CCOC(=O)C1=C(COC(=O)/C=C/c2ccc(OC)cc2)NC(=O)NC1C (stereo not drawn) | 2 | -6 | 18 | -4 | x | x
COc1ccc(-c2nn(-c3ccccc3C)cc2CNC(C)c2cn(C)nc2C)cc1F (stereo not drawn) | 0 | 20 | i | 163* | 23* | 16
Cc1ccc(Cn2c(=N)n(CC(O)COc3ccccc3)c3ccccc32)cc1 (stereo not drawn) | -5 | 8 | -140 | 24* | 61* | 2
N#CC1c2ccccc2C=CN1C(=O)N(c1ccccc1)c1ccccc1 (stereo not drawn) | -2 | 7 | -21 | 4 | x | x
Clc1ccc(C2[C@H]3CN(Cc4cccnc4)[C@H](c4ccccc4)C34CC2(c2cccnc2)C4)cn1 (stereo partly drawn) | -5 | -13 | -311 | 54* | 9 | 8
O=C(NCc1ccccc1Cl)C1CCC(CNc2nc(=S)[nH]c3ccccc23)CC1 (stereo not drawn) | 3 | -8 | 12 | -2 | x | x
O=[N+]([O-])c1ccc(S(=O)(=O)NCCS(=O)(=O)N2CCN(c3ccccc3)CC2)cc1 | 5 | -18 | -45 | 9 | x | x

Screening data from PubChem.
